Experimental data taken from PubChem BioAssay (EPA / NIEHS).
Inconclusive results are not listed. The source made the active and inactive calls. The calls were made as follows: active = hit-call score of the fitted dose curve at least 0.9, where 1 is the maximum; inconclusive = response in the unintended direction; inactive = score below 0.9.

Key:
[1] = biological target: human Retinoic Acid Receptor beta (RARb), RARB (gene 5915) (UniProt P10826); experiment: ATG_RARb_TRANS: Attagene TRANS-FACTORIAL HepG2 Assay for human Retinoic Acid Receptor beta (AID 2283004)
Chain of human Retinoic Acid Receptor beta (RARb), RARB (gene 5915) (P10826 whole entry, looked up, the tested form may be a part): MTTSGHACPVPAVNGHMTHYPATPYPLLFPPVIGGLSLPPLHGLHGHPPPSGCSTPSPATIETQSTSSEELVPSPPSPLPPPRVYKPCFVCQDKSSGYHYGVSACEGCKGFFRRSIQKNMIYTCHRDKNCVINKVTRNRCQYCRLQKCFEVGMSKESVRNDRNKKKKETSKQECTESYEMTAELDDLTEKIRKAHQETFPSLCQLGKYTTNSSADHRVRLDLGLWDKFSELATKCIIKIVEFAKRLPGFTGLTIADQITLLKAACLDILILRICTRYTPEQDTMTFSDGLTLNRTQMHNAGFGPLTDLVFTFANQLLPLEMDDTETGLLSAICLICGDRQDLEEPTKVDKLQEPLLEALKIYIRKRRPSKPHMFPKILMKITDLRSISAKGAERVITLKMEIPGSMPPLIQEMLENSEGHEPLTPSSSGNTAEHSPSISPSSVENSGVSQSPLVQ
In short: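 Fluorescent capillary-electrophoresis detection of GAL4-UAS reporter mRNA defines the endpoint, with induction over DMSO-treated wells scored as activity. Transiently transfected human hepatoma HepG2 cells expressing exogenous NR–Gal4 proteins are exposed to test chemicals for 24 h.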

[2] = biological target: Retinoic acid receptor alpha (Homo sapiens) (UniProt P10276); experiment: ATG_RARa_TRANS: Attagene TRANS-FACTORIAL HepG2 Assay for human Retinoic Acid Receptor alpha (RARa) (AID 2283005)
In short: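 HepG2 cells transiently transfected with multiple reporter units expressing chimeric RARα-GAL4 fusion, with GAL4-UAS-driven reporters. After 24 h compound exposure, reporter mRNA induction quantified by RT-PCR and capillary electrophoresis with fluorescent labeling; gain-of-signal fitted relative to DMSO control.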

[3] = biological target: human Retinoic Acid Receptor gamma (RARg), RARG (gene 5916) (UniProt P13631); experiment: ATG_RARg_TRANS: Attagene TRANS-FACTORIAL HepG2 Assay for human Retinoic Acid Receptor gamma (RARg) (AID 2283009)
Chain of human Retinoic Acid Receptor gamma (RARg), RARG (gene 5916) (P13631 whole entry, looked up, the tested form may be a part): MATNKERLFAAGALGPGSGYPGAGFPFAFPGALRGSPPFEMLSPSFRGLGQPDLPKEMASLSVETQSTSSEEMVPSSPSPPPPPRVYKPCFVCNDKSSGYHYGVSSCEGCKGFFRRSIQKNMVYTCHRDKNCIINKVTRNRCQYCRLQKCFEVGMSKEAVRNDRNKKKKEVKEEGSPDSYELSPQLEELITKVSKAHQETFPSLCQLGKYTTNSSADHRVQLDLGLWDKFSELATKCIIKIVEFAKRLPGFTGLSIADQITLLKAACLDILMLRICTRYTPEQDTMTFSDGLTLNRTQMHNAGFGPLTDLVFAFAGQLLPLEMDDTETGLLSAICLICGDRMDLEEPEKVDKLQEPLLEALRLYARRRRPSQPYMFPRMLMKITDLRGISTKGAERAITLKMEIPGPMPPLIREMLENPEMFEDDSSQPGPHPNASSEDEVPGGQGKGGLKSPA
In short: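 Gain-of-signal relative to DMSO is reported from fluorescent capillary electrophoresis of RT-PCR reporter products. These came from HepG2 cells expressing transfected RARg-GAL4 chimeras with UAS reporters, harvested 24 h after dosing.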

[4] = biological target: human RAR-related Orphan Receptor beta (RORb), RORB (gene 6096) (UniProt Q92753); experiment: ATG_RORb_TRANS: Attagene TRANS-FACTORIAL HepG2 Assay for human RAR-related Orphan Receptor beta (RORb) (AID 2283010)
Chain of human RAR-related Orphan Receptor beta (RORb), RORB (gene 6096) (Q92753 whole entry, looked up, the tested form may be a part): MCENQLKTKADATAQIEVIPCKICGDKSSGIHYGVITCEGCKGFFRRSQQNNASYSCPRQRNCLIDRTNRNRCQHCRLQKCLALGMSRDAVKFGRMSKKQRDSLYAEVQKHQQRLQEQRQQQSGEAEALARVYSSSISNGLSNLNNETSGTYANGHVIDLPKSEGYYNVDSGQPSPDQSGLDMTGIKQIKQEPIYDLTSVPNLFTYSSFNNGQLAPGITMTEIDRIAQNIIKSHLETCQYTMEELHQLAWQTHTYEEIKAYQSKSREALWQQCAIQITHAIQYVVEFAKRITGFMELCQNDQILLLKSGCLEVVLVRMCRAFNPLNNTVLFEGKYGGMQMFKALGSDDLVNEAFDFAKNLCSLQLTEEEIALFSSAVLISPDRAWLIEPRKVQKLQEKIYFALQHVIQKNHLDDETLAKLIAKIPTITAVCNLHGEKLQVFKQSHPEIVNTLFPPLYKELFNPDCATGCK
In short: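 Multiplexed transcription-factor reporter assay: HepG2 cells transiently carrying NR-Gal4/GAL4-UAS constructs, 24 h treatment, mRNA quantified by RT-PCR plus capillary electrophoresis fluorescence; activity scored as induction over DMSO.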

[5] = biological target: human RAR-related Orphan Receptor gamma (RORg), RORC (gene 6097) (UniProt P51449); experiment: ATG_RORg_TRANS: Attagene TRANS-FACTORIAL HepG2 Assay for human RAR-related Orphan Receptor gamma (RORg) (AID 2283011)
Chain of human RAR-related Orphan Receptor gamma (RORg), RORC (gene 6097) (P51449 whole entry, looked up, the tested form may be a part): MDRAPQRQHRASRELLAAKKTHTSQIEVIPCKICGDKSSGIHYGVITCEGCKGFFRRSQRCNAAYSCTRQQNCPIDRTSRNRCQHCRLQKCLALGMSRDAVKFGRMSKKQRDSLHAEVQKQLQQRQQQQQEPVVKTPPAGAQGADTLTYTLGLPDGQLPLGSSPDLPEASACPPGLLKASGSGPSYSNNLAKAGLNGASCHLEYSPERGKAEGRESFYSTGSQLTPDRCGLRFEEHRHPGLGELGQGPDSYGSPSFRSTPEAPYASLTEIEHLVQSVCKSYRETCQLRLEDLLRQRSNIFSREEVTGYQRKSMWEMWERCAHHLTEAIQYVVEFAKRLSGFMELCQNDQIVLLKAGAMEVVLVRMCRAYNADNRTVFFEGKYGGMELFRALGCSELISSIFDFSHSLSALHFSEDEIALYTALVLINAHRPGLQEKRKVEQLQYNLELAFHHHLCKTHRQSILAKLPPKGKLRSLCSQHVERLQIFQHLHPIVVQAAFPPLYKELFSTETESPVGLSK
In short: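 Chimeric RORg-Gal4 transactivation in transfected HepG2; 24 h exposure; RT-PCR/capillary electrophoresis readout of reporter mRNA, DMSO baseline.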

[6] = biological target: Retinoic acid receptor RXR-alpha (Homo sapiens) (UniProt P19793); experiment: ATG_RXRa_TRANS: Attagene TRANS-FACTORIAL HepG2 Assay for human Retinoid X Receptor alpha (RXRa) (AID 2283012)
Chain of Retinoic acid receptor RXR-alpha (Homo sapiens) (P19793 whole entry, looked up, the tested form may be a part): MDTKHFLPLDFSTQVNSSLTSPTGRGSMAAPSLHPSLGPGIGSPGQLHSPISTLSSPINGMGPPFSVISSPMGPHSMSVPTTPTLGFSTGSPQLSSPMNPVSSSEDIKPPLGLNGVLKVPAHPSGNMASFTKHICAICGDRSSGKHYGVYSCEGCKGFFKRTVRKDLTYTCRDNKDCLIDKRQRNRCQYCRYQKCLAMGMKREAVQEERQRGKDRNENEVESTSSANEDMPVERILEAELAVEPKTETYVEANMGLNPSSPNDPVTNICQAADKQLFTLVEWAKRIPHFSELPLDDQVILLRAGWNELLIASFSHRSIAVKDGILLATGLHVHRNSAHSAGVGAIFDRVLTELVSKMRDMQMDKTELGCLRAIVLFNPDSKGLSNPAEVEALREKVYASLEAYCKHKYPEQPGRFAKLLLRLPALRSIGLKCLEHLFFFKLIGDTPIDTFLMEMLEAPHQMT
In short: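 Chimeric NR-GAL4 trans-activation in HepG2, 24 h treatment; reporter transcripts quantified by fluorescence on capillary electrophoresis, analysed for upward change from DMSO.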

[7] = biological target: human Thyroid Receptor alpha (THRa1), THRA (gene 7067) (UniProt P10827); experiment: ATG_THRa1_TRANS: Attagene TRANS-FACTORIAL HepG2 Assay for human Thyroid Receptor alpha (THRa1) (AID 2283014)
Chain of human Thyroid Receptor alpha (THRa1), THRA (gene 7067) (P10827 whole entry, looked up, the tested form may be a part): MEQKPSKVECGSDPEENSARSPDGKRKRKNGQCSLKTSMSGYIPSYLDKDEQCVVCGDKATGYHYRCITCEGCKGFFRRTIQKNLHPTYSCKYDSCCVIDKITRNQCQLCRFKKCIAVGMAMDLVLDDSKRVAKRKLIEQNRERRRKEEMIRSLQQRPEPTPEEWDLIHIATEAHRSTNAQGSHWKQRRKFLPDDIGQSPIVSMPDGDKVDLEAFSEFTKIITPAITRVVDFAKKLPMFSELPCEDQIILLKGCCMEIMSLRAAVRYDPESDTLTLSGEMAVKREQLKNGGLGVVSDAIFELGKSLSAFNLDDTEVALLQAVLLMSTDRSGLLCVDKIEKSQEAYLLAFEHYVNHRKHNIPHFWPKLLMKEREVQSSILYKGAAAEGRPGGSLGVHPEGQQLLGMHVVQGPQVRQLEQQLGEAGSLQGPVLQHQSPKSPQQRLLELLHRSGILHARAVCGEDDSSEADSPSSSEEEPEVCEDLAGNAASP
In short: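 Measured here is mRNA from a GAL4-UAS reporter in transfected HepG2 cells carrying a Gal4-fused receptor, 24 h post-dose. DMSO served as negative control and baseline.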

[8] = biological target: human Vitamin D Receptor (VDR), VDR (gene 7421) (UniProt P11473); experiment: ATG_VDR_TRANS: Attagene TRANS-FACTORIAL HepG2 Assay for human Vitamin D Receptor (VDR) (AID 2283022)
Chain of human Vitamin D Receptor (VDR), VDR (gene 7421) (P11473 whole entry, looked up): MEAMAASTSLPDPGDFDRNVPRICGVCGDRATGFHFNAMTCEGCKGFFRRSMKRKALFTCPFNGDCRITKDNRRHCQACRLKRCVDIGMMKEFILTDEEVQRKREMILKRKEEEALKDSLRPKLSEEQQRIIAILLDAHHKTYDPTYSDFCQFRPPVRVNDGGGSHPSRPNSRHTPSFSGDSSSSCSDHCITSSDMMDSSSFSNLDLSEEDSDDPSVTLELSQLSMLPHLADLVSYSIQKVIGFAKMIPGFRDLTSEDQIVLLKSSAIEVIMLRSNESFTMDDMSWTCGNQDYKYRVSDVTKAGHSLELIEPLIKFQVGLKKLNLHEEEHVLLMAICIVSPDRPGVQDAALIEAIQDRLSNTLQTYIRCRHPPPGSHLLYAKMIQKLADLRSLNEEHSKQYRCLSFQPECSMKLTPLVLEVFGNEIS
In short: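 Multiplexed TRANS reporter in HepG2; 24 h treatment; reporter mRNA by RT-PCR plus capillary electrophoresis; upregulation scored relative to DMSO.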

[9] = biological target: Peroxisome proliferator-activated receptor gamma (Homo sapiens) (UniProt P37231); experiment: ATG_PPARg_TRANS: Attagene TRANS-FACTORIAL HepG2 Assay for human Peroxisome Proliferator-activated Receptor-gamma (PPARg) (AID 2283007)
Chain of Peroxisome proliferator-activated receptor gamma (Homo sapiens) (P37231 whole entry, looked up, the tested form may be a part): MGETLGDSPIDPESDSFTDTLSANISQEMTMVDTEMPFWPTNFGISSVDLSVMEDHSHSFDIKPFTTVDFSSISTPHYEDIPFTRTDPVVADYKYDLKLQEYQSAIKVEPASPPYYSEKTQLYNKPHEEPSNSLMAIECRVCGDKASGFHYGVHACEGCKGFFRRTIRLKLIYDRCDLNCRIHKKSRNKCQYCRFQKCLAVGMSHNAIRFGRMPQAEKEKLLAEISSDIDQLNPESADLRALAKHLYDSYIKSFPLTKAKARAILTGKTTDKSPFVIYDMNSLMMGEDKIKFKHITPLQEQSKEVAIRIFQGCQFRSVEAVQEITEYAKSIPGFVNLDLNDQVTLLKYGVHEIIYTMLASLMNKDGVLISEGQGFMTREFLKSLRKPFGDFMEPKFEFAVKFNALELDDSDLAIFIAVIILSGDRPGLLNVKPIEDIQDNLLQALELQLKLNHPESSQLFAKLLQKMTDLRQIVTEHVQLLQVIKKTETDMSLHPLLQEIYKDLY
In short: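 HepG2 cells are transiently transfected with GAL4-UAS reporter units driven by chimeric NR-Gal4 fusions and dosed for 24 h. Reporter mRNA is quantified by RT-PCR, 6-FAM labelling, HpaI digestion and capillary electrophoresis. Induction is scored against DMSO.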

[10] = biological target: Nuclear receptor subfamily 1 group I member 2 (Homo sapiens) (UniProt O75469); experiment: ATG_PXR_TRANS: Attagene TRANS-FACTORIAL HepG2 Assay for human Pregnane X Receptor (PXR) (AID 2283008)
Chain of Nuclear receptor subfamily 1 group I member 2 (Homo sapiens) (O75469 whole entry, looked up, the tested form may be a part): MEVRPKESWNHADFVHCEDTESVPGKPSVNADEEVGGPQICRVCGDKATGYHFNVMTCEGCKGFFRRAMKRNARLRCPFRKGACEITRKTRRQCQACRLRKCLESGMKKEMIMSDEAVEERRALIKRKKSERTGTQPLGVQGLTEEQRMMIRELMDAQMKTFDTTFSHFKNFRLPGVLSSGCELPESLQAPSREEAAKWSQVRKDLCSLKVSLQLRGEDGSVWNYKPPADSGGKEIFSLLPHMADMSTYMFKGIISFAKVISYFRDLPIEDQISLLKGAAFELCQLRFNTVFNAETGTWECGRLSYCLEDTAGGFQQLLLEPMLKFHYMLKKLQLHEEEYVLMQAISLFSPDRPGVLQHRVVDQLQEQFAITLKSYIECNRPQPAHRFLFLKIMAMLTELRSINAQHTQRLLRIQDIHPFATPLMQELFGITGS
In short: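 Multiplexed TRANS reporter panel in HepG2; this component tracks PXR-Gal4-driven reporter mRNA after 24 h dosing, measured by RT-PCR with capillary electrophoresis fluorescence, fitted against DMSO.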

[11] = biological target: human Retinoid X Receptor beta (RXRb), RXRB (gene 6257) (UniProt P28702); experiment: ATG_RXRb_TRANS: Attagene TRANS-FACTORIAL HepG2 Assay for human Retinoid X Receptor beta (RXRb) (AID 2283013)
Chain of human Retinoid X Receptor beta (RXRb), RXRB (gene 6257) (P28702 whole entry, looked up, the tested form may be a part): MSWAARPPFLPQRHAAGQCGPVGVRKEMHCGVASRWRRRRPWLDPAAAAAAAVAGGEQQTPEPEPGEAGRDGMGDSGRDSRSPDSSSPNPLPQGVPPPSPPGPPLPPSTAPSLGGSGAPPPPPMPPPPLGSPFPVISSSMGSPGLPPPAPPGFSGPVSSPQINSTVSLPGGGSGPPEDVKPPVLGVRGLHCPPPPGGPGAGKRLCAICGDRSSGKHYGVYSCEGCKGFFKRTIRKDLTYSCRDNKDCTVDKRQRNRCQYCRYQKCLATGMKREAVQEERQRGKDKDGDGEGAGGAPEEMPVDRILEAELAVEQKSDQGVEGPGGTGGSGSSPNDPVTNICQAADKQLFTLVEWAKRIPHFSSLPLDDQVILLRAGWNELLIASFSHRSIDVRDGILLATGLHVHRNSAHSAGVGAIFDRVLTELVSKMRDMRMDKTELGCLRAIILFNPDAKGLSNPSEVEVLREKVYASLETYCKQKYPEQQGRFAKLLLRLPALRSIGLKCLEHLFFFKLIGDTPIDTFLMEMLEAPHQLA
In short: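 After a 24 h incubation with test chemical, transfected HepG2 cells carrying NR-Gal4 fusions and GAL4-UAS reporter transcription units yield RNA whose reporter cDNA is FAM-labelled, HpaI-cut and sized by capillary electrophoresis; increases over DMSO are scored.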

Measured: AC50

O=C1CCCC1
not listed: [9] | [10] | [11]
inactive: all other assays above

CCCCCCCC[N+](C)(CCCCCCCC)CCCCCCCC
inactive: [1] | [2] | [9] | [3] | [7]

COC(=O)c1ccc2cc(C(=O)OC)ccc2c1
inactive: [10] | [3] | [4] | [6] | [7]
active: [9] 26.3 µM

C=CC(=O)NC(C)(C)CS(=O)(=O)O
inactive: [2] | [9] | [4] | [5] | [7]

C=C(C)c1cccc(C(C)(C)N=C=O)c1
inactive: [1] | [3] | [5] | [7] | [8]
active: [9] 5.62 µM | [10] 0.0915 µM

C[Si](C)O[Si](C)(C)O[Si](C)(C)O[Si](C)C
inactive: [1] | [10] | [3] | [6] | [11] | [7]

O=c1c2ccccc2nnn1CCl
inactive: [2] | [9] | [11] | [8]
active: [10] 5.33 µM

C=C(C)CCO
not listed: [8] | [9] | [11]
inactive: all other assays above

O=c1n(CCO)c(=O)n(CCO)c(=O)n1CCO
not listed: [7] | [9] | [10] | [11]
inactive: all other assays above

C1CN(SSN2CCOCC2)CCO1
inactive: [9] | [10]

CC(C)(C)c1n[nH]c(=O)n(N)c1=O
inactive: [1] | [9] | [10] | [3] | [5] | [6]

NC(CO)(CO)CO
inactive: [1] | [5] | [8]

O=S(=O)(O)c1ccccc1C=Cc1ccc(-c2ccc(C=Cc3ccccc3S(=O)(=O)O)cc2)cc1
inactive: [2] | [9] | [5] | [7] | [8]

CCCCCC(C)O (stereo unspecified)
inactive: [1] | [9] | [4] | [6] | [8]

CC1=CC[C@H]2C[C@@H]1C2(C)C
inactive: [2] | [9] | [10] | [5] | [6]

Cc1cc(C)c(C)c(O)c1
not listed: [2] | [3] | [4] | [5]
inactive: all other assays above

CCCC(=O)OCc1ccccc1
inactive: [2] | [5] | [6]

O=[N+]([O-])C1(Br)COCOC1
inactive: [1] | [9] | [6] | [8]

CNC(=S)N(C)C
not listed: [1] | [3] | [4] | [7]
inactive: all other assays above

CC(C)=CCC/C(C)=C\C#N
inactive: [1] | [9] | [4] | [5] | [11] | [8]
active: [10] 29.3 µM
